Results with a measured potency or affinity are listed apart. Results filed as inconclusive are left out. The source made the active and inactive calls.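 Rule for the calls: active = fluorescence drops from fewer live microbes, with half-maximal dose at most ten times the top valid tested dose; inconclusive = flat curve with 30 to 70% inhibition, or poor fit; inactive = the rest, including signal rises.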

This experiment is described as follows: reversal of fluconazole resistance in C. albicans, dose response, CaCi-2 strain, Alamar Blue, dry powder, set 3 (AID 488907). Particulars: C. albicans CaCi-2 (fluconazole-resistant clinical isolate) + fluconazole, 48 h; series mostly up to 6 µM.
For `Cc1cccc(N2CCN(C(=O)c3ccc(Cl)cc3)CC2)n1`, the result was inactive. As to `O=C(c1ccc(Cl)cc1)N1CCN(c2cnccn2)CC1`, the outcome was inactive.

Regarding `O=C(c1ccc(Cl)cc1)N1CCN(c2cccc(C(F)(F)F)n2)CC1`, the result was inactive.

(Values after PubChem BioAssay AID488907 (Broad Institute, 2010).)
